Screening results from PubChem BioAssay.
Rows were chosen to be rich in hits. Some 12% of all compounds tested hit in one or more screens of this group.
SARS PLpro yeast: SARS-CoV PLP inhibition in yeast. S. cerevisiae expressing SARS-CoV PLpro, growth rescue. Potency, µM (top dose mostly 32.9 µM), usual class: activators. hit rate 0.19% among 330,000; calls by dose curve; note: nearly all actives have a fitted effect of over 55% in size
Pf growth 96h: inhibits malaria parasite growth, 96 h; Potency, µM (doses to about 28.7 µM), usual class: inhibitors; P. falciparum luciferase reporter growth, 96 h; hit rate 6.9% among 320,000
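Plates of compound plus infected erythrocytes (2% hematocrit, 0.05% parasitemia final) incubate 96 hours, 37 C, 5% CO2. Detection reagent added; reduced luminescence from the parasites' luciferase reporter flags inhibition.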
Sm TGR block: inhibitors of Schistosoma mansoni thioredoxin glutathione reductase | Q962Y6 | purified TGR, DTNB reduction, TNB absorbance 405 nm | Potency, µM (doses to about 114 µM), usual class: inhibitors | hit rate 3% among 360,000; note: nearly all actives have a fitted effect of over 60% in size
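First, TGR (20 nM dispensed) and NADPH were mixed with compound. Second, a 15 min room-temperature incubation followed. Third, further NADPH and then DTNB were added to start the reaction. Finally, TNB absorbance was monitored kinetically.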
Pf growth 48h: P. falciparum growth inhibition at 48 hours (one generation) | hit rate 5.9% among 310,000 | Potency, µM (doses to about 28.7 µM), hits mostly inhibitors | P. falciparum luciferase growth in erythrocytes, 48 h
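Luciferase-expressing parasites in RBCs, 2% Hct / 0.1% parasitemia final; RPMI 1640 + 0.5% Albumax; 37 C, 5% CO2, one generation; luminescence read-out, lower signal = inhibition.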
Of the large screens only hits and unclear results are named; the others gave an inactive call. Unless noted, calls come from the whole dose curve; as a rule, active = well fitted curve in the direction sought with a large enough effect; inconclusive = small, poorly fitted or top-dose-only effect, or another doubt; inactive = no such curve, though single readings can be large; an effect the other way counts as inactive or inconclusive.

CCCC(=O)N(Cc1cc(=O)[nH]c2ccccc12)c1cccc(C)c1	Pf growth 96h 8.3µM, Pf growth 48h 12µM
O=C(CCc1ccccc1)Nc1cc(S(=O)(=O)N2CCOCC2)ccc1N1CCCC1	none
CCOc1ccc(N=C/C=C/c2ccccc2)c(O)c1	Sm TGR block 40µM
O=C(OCc1ccccc1Cl)c1ccc(-c2nnn(Cc3ccccc3)n2)cc1	none (no result: SARS PLpro yeast, Pf growth 96h, Pf growth 48h)
COc1ccc(C(C)=O)cc1COC(=O)c1cc(C)nc2ccccc12	Sm TGR block 3.5µM
COc1ccc(C2NC(=O)CCC2[N+](=O)[O-])c(OC)c1OC (centres undefined)	SARS PLpro yeast inconclusive, Pf growth 96h inconclusive
CN(C)S(=O)(=O)c1cccc(C(=O)NCC(=O)NC2CCN(Cc3ccccc3)CC2)c1	none
O=C(NC1CCN(Cc2ccccc2)CC1)c1cccc(S(=O)(=O)Nc2ccc(F)cc2)c1	Pf growth 96h 2.1µM, Pf growth 48h 4.1µM
CCOc1ccc(NC(=O)CSc2nnc3c(C)cc4ccccc4n23)cc1	none (no result: SARS PLpro yeast, Pf growth 96h, Pf growth 48h)
CN(C)c1ccc(C(CNC(=O)c2ccc(C(C)(C)C)cc2)N2CCCC2)cc1 (centres undefined)	none (no result: SARS PLpro yeast, Pf growth 96h, Pf growth 48h)
O=C(CN1CCOCC1)Nc1ccc2c(c1)CCC2	none
Cc1cccc(C)c1OCC(=O)N[C@@H](Cc1ccccc1)[C@@H](O)C[C@H](Cc1ccccc1)NC(=O)[C@H](C(C)C)N1CCCNC1=O	Pf growth 96h 6.7µM, Pf growth 48h 3.4µM (no result: SARS PLpro yeast, Sm TGR block)
CCc1ccc(C(=O)NC2=NC(c3cc(OC)ccc3OC)CC(=O)N2)cc1 (centres undefined)	none (no result: SARS PLpro yeast, Pf growth 96h, Pf growth 48h)
Cc1ccc2nc(-c3ccc(NC(=O)CN4CCN(C(=O)c5ccco5)CC4)cc3)sc2c1	Pf growth 96h 1.5µM, Sm TGR block inconclusive, Pf growth 48h 2.3µM
CCOc1ccc(NC(=O)c2nnn(-c3ccc(F)c(Cl)c3)c2C)cc1	none (no result: SARS PLpro yeast, Pf growth 96h, Pf growth 48h)
O=C(CCCCN1CCCCC1)c1ccc2c(c1)Cc1ccccc1-2	Pf growth 48h 5.2µM
Cc1onc(-c2ccccc2)c1C(=O)N/N=C/c1ccco1	Sm TGR block inconclusive
COc1cc(OC)c(OC)cc1CCC(C)NC(=O)Cc1ccccc1 (centres undefined)	none
Cc1ccc(O)c(C(=O)c2cnc3c(c2)CN(CCC(C)C)C(=O)N3)c1	Pf growth 96h 5.2µM, Pf growth 48h 2.9µM
CCOC(=O)c1ccc(-n2c(CN3CCN(CCO)CC3)nc3ccc([N+](=O)[O-])cc3c2=O)cc1	Sm TGR block 35.5µM
Cc1ccc(CNC(=O)CN(Cc2cccs2)C(=O)C2(C)CC(=O)N=C3C=CC=CN32)cc1 (centres undefined)	Pf growth 96h 1.7µM
COC(=O)[C@H](Cc1ccccc1)NC(=O)Cn1cnc(C(=O)Nc2ccc(C)c(C)c2)n1	none (no result: Pf growth 96h, Sm TGR block, Pf growth 48h)
NCC(c1ccccc1Cl)c1c[nH]c2ccccc12 (centres undefined)	Pf growth 96h inconclusive, Pf growth 48h 9.3µM
O=C(CSc1nc2ccccc2nc1Cc1ccc(Cl)cc1)N1CCN(c2ccccc2F)CC1	none (no result: SARS PLpro yeast, Pf growth 96h, Pf growth 48h)
CCOC(=O)C1(CCc2ccccc2)CCN(C2Cc3ccccc3C2)CC1	Pf growth 48h inconclusive
CCC(Sc1nc2cc3c(cc2c(=O)n1CCCCCC(=O)NCc1ccc2c(c1)OCO2)OCO3)C(=O)NCCCOC (centres undefined)	none (no result: SARS PLpro yeast, Pf growth 96h, Pf growth 48h)
COc1ccc(NS(=O)(=O)c2ccc(N3CCCC3)c(NC(=S)Nc3ccc(SC(F)F)cc3)c2)cc1	Pf growth 96h 13.1µM, Pf growth 48h inconclusive
COc1ccc(NC(=S)NC(NC(=O)c2ccccc2Cl)C(Cl)(Cl)Cl)c([N+](=O)[O-])c1 (centres undefined)	Pf growth 96h 3.7µM (no result: Pf growth 48h)
Cc1c(C(=O)Nc2ccc(Cl)cc2)c2ccccn2c1CCc1ccncc1	Pf growth 96h 9.3µM, Pf growth 48h inconclusive
CC(SC1=Nc2ccccc2C2CC=NN12)C(=O)NC1(C#N)CCCCC1 (centres undefined)	Pf growth 96h 8.3µM, Pf growth 48h inconclusive
CC[C@H]1CN2CCc3cc(OC)c(OC)cc3[C@H]2C[C@@H]1C[C@@H]1NCCc2cc(OC)c(OC)cc21	Pf growth 96h 0.067µM, Pf growth 48h 0.067µM (no result: SARS PLpro yeast, Sm TGR block)
CCc1nn(CC(=O)NCCCN2CCN(CC)CC2)c(=O)c2cc3occc3n12	Pf growth 96h inconclusive
CN1C(=O)C2(C(C#N)=C(N)N(c3ccc(Cl)cc3)C3=C2C(=O)CC(C)(C)C3)c2ccccc21 (centres undefined)	Pf growth 96h 13.1µM (no result: Pf growth 48h)
N#CCC(=O)N/N=C/c1c(-c2ccccc2)n(-c2ccccc2)c2ccccc12	Pf growth 96h inconclusive, Pf growth 48h 9.28µM
O=C(O)CCC(=O)c1ccc(-c2ccccc2)cc1	none
